Bioassay records as filed in PubChem BioAssay.
Gal4-VP16 FLuc – Gal4-VP16 reporter inhibition counter-screen. 3.5% of 310,000 active. Drosophila S2 Gal4-VP16 UAS-luciferase, luminescence, 20 h. Potency, µM (series often up to 53.6 µM), for inactives: at the top dose activity, negative = inhibition, usual class: inhibitors;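 note: Gal4-VP16 expression switched on by copper sulfate through the metallothionein promoter; nearly all actives have a fitted effect of over 50% in size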
ALOX12 inh – ALOX12 (human) lipoxygenase inhibition | P18054 | purified 12hLO, xylenol orange hydroperoxide absorbance | Potency, µM (titrated, usually from 108 µM), inactives show top-dose activity change, negative = inhibition, most hits filed as inhibitors | 1.1% of 580,000 active
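Purified human 12hLO at 150 nM in 25 mM Hepes, 0.01% Triton X-100, pH 7.0, preincubated 15 min at room temperature with compound. Reaction started with 40 uM arachidonic acid, 30 min at room temperature. Hydroperoxide measured by Fe-xylenol orange, 573/405 nm absorbance ratio.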
RORg inh – inhibitors of mouse ROR gamma transcriptional activity; Potency, µM (top dose mostly 53.6 µM), inactives show at the top dose activity change, negative = inhibition, hits mostly inhibitors; AID 2551; P51450; Drosophila S2 Gal4-RORgamma UAS-luciferase reporter, 20 h; 5.4% of 310,000 active; note: nearly all actives have a fitted effect of over 60% in size
Target sequence (P51450 whole entry, looked up, the tested form may be a part): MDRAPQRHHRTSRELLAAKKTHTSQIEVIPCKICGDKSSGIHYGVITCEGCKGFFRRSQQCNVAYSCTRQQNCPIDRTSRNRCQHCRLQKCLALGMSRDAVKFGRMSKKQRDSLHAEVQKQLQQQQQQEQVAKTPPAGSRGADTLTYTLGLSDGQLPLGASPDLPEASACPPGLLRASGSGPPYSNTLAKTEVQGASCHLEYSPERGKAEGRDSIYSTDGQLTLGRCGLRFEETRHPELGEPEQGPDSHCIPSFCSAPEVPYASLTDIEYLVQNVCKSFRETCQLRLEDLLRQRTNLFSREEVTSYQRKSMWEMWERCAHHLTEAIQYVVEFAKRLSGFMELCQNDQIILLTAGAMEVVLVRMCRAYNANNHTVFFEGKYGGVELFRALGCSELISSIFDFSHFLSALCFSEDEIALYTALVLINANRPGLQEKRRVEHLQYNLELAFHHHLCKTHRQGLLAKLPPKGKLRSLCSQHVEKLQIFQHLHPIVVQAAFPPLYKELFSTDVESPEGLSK
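Stably transfected Drosophila Schneider cells are the test system, with ROR gamma fused to Gal4 and luciferase under UAS control; luminescence is read after 20 hr of 700 uM copper sulfate induction at ambient temperature.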
DT40 TDP1 CPT – growth inhibition of DT40 Tdp1-/-;hTDP1 cells with camptothecin (screen for TDP1 inhibitors); chicken DT40 Tdp1-/-;hTDP1 cells + 20 nM CPT, ATP luminescence, 48 h; Potency, µM (highest dose often 46.2 µM), inactives show at the top dose activity change, negative = growth inhibition, hits mostly inhibitors; 12% of 420,000 active; note: nearly all actives have a fitted effect of over 55% in size
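Chicken DT40 Tdp1-/- cells stably complemented with human TDP1 were seeded at 400 cells/well in medium containing 20 nM camptothecin, exposed to pin-transferred compounds, and grown at 37 °C for at least 48 hr. Viability was read as ATP luminescence.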
ELG1 repair inh – inhibitors of ELG1-dependent DNA repair in HEK293T cells. HEK293T ELG1-luciferase reporter, luminescence, 16 h; DNA damage induced by 5-fluorouridine. Potency, µM (highest dose often 46.1 µM), inactives show at the top dose activity change, negative = inhibition, most hits filed as inhibitors. 2.3% of 330,000 active. AID 504467; note: nearly all actives have a fitted effect of over 55% in size
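DMSO vehicle served as the neutral condition. Each well held 2,000 cells given 5-fluorouridine plus compound; after 16 hr at 37 °C/5% CO2, ONE-Glo was added and luciferase measured 30 min later.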
DT40 TDP1 no CPT – qHTS for Inhibitors of human tyrosyl-DNA phosphodiesterase 1 (TDP1): qHTS in cells in absence of CPT; DT40 Tdp1-/- hTDP1 cells, no CPT, ATP luminescence, 48 h; Potency, µM (highest dose often 46.2 µM), for the others: top-dose activity change, negative = growth inhibition, most hits filed as inhibitors; 15% of 420,000 active; AID 686978, 2013; note: nearly all actives have a fitted effect of over 55% in size
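Chicken DT40 Tdp1-/- cells complemented with human TDP1, screened without camptothecin (DMSO vehicle only), 400 cells/well. Compounds pin-transferred, cells incubated at 37 °C for at least 48 hr. Growth read as ATP-dependent luminescence (CellTiter-Glo, 30 min at RT).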
An asterisk follows results filed as active; ? = inconclusive; · = no result shown; [ ] = another dose, or the depositor's remark. The list is not random: actives were taken first. Their share in the collection is about 15%. Calls come from the whole dose curve; as a rule, active = well fitted curve in the direction sought with a large enough effect; inconclusive = small, poorly fitted or top-dose-only effect, or another doubt; inactive = no such curve, though single readings can be large; an effect the other way counts as inactive or inconclusive. % is set by controls: 0 for no effect and ±100 for the full control effect; potency is the fitted concentration of half-maximal effect.

SMILES	Gal4-VP16 FLuc	ALOX12 inh	RORg inh	DT40 TDP1 CPT	ELG1 repair inh	DT40 TDP1 no CPT
COCCC1(CO)CCCN(C(=O)c2ccc3c(c2)OCC(=O)N3)C1 (stereo not drawn)	·	15.4%	·	·	·	·
S=C1NCCc2ccc(Cl)cc2C1c1ccccc1 (stereo not drawn)	2.51µM*	?	1.26µM*	?	-0.5%	23.1µM*
COc1ccc(-c2oc3ccccc3c(=O)c2OC(C)=O)cc1	?	?	7.08µM*	23.1µM*	4.0%	16.4µM*
COc1cc(/C=C/C(=O)OCC(=O)N2CCN(S(=O)(=O)c3ccc(C)cc3C)CC2)cc(Cl)c1OC	·	-5.3%	·	?	?	18.4µM*
CCc1ccc2c(CN3CCc4cc(OC)c(OC)cc4C3)cc(=O)oc2c1	?	?	-20.0%	?	?	23.1µM*
Cc1oc2ncn(CC(C)C)c(=O)c2c1C(=O)NCCc1ccccc1	·	-25.2%	·	?	·	16.4µM*
O=C(CC1(O)C(=O)N(CN2CCOCC2)c2ccccc21)c1ccc(F)cc1 (stereo not drawn)	·	24.7%	·	·	·	·
Cc1cnc(C(=O)N2CCC3(CCCN(Cc4cccc(F)c4F)C3=O)C2)[nH]1 (stereo not drawn)	·	11.2%	·	·	·	·
Cn1cccc1/C=C1\SC(=O)N(c2ccc(O)cc2)C1=O	-20.0%	?	2.82µM*	-22.4%	?	?
O=C(c1ccccc1OCc1ccc(Cl)cc1)N1CCN(c2ccccn2)CC1	·	1.1%	·	23.1µM*	-20.0%	?
CC(C)(C)c1ccc(C(=O)NC(Cc2c[nH]c3ccccc23)C(=O)OCC(=O)c2ccc(Br)cc2)cc1 (stereo not drawn)	·	-11.3%	·	-8.4%	·	?
O=C(NCCc1ccc(Cl)cc1)c1cc(S(=O)(=O)N2CCCC2)ccc1F	·	1.5%	·	25.9µM*	·	16.4µM*
COc1ccc(N2C(=O)CCS2(=O)=O)cc1S(=O)(=O)Nc1c(C)cc(C)cc1Cl	·	-10.0%	·	·	·	·
O=C(N/N=C/c1cc(Br)c(O)c(Br)c1O)c1ccc2c(c1)OCCO2	3.16µM*	?	4.47µM*	11.6µM*	-6.7%	8.2µM*
N#CCCn1cc(/C=N/NC(N)=S)c(-c2ccc(Br)cc2)n1	0.501µM*	?	0.224µM*	?	?	?
O=C(Nc1ccc(F)cc1)Nc1csc2ccccc12	-15.7%	-2.0%	-27.2%	23.1µM*	3.5%	23.1µM*
COc1cc(/C=C2\SC(=S)N(CCC(=O)N3CCCCC3)C2=O)cc(OC)c1OC	-28.2%	-28.2%	?	16.4µM*	-20.6%	?
CN(C)c1ccc(NC(=O)C(c2ccccc2)c2ccccc2)cc1	·	-17.3%	·	·	·	·
C[C@@]12CCC(=O)C=C1C=CC1C2CC[C@]2(C)C1CC[C@@]21CCC(=O)O1 (stereo partly drawn)	-2.4%	·	39.2%	·	·	·
O=C(NCc1ccc(Cl)cc1)C1CCCN(c2ncnc3nc[nH]c23)C1 (stereo not drawn)	·	-0.2%	·	·	·	·
O=C(c1cc2ccccc2oc1=O)N1CCN(c2cccc(C(F)(F)F)c2)CC1	·	179.9%	·	·	·	·
CCc1ccc(S(=O)(=O)NCc2ccc(C(=O)NCCN(Cc3ccccc3)C(C)C)cc2)cc1	·	2.8%	·	20.6µM*	·	13µM*
CC1(COc2cccnc2)COc2ccc(C(=O)NCc3ccc4c(c3)OCO4)cc2N1 (stereo not drawn)	·	-21.1%[176 µM]	·	·	·	·
Cc1ccc(CNC(=O)c2nn(-c3ccc(F)cc3)c3c2CCC3)cc1	·	-20.9%	·	·	·	·
CN(C)CCN(CC(=O)OC(C)(C)C)C(=O)CCCNC(=O)c1ccccc1	·	10.0%	·	·	·	·
SMILES	Gal4-VP16 FLuc	ALOX12 inh	RORg inh	DT40 TDP1 CPT	ELG1 repair inh	DT40 TDP1 no CPT
O=S(=O)(NCCc1nnc2ccc(SCc3c(F)cccc3Cl)nn12)c1ccccc1	·	-2.8%	·	?	·	23.1µM*
Cc1ccc(Cl)cc1-n1ncc2c(Nc3cccc(C)c3C)ncnc21	·	?	·	16.4µM*	·	16.4µM*
CCCSc1ccccc1C(=O)NC(C)(C)C	·	0.5%	·	·	·	·
CCS(=O)(=O)c1nc(S(=O)(=O)c2ccc(Cl)cc2)c(NCc2ccccc2Cl)s1	·	-16.0%	·	?	·	?
N#Cc1ccc(NC(=O)NCc2cccnc2)cc1	·	13.5%	·	·	·	·
CCNc1nc(NCC)nc(N(C)/N=C/c2ccco2)n1	20µM*	110.2%	3.55µM*	0.9%	-2.6%	5.1%
COc1cccc(C2C(C(=O)Nc3ccccc3)=C(C)Nc3nc(SC)nn32)c1OC (stereo not drawn)	·	-22.3%	·	·	·	·
COc1cccc(S(=O)(=O)Nc2ccc3c(c2)[C@H]2C[C@H](CC(=O)N[C@@H](C)c4ccccc4)O[C@H](CO)[C@H]2O3)c1	·	?	·	?	·	14.6µM*
COc1ccccc1Nc1cc(C(=O)NCCCN(C)c2ccccc2)c2ccccc2n1	·	-22.6%	·	?	·	?
CCOC(=O)c1csc(NC(=O)CC2CCCC2)n1	-19.8%	-1.5%	11.2µM*	-10.6%	9.2%	-14.8%
Cc1ccc(NC(=O)C2CCN(c3ncnc4sc(C)c(C)c34)CC2)cc1S(=O)(=O)N(C)C	·	-16.9%	·	13µM*	?	9.2µM*
COc1ccc(/C=N/NC(=O)c2cccnc2)cc1CN1CCOCC1	-3.0%	-5.4%	-14.2%	10.9%	-1.5%	-2.5%
Cc1ccc(NS(=O)(=O)c2ccc(C(=O)N3CCN(S(=O)(=O)c4ccccc4)CC3)cc2)cc1	·	?	·	11.6µM*	?	7.31µM*
Cc1cc(S(=O)(=O)NC2CCCC2)ccc1F	-6.5%	-11.9%	-28.1%	-13.2%	10.3%	?
CC1C[N+](=C2C=C(N3CCOCC3)CC(C)(C)C2)CC(C)O1 (stereo not drawn)	-4.0%	28.2µM*	2.9%	29.1%	5.6%	-2.8%
COc1cc2c(cc1OC)CN(C(=O)COC(=O)c1cccnc1Nc1ccccc1F)CC2	·	-11.2%	·	·	·	·
CC(C)Sc1ncc(Cl)c(C(=O)N(Cc2ccc(N(C)C)cc2)C2CCS(=O)(=O)C2)n1 (stereo not drawn)	·	-2.8%	·	16.4µM*	·	?
COC(=O)CCC(=O)OC1(C)C(=O)C2=CN(CCCOC(C)C)C(c3ccc(OC)cc3)=CC2=C(Br)C1=O (stereo not drawn)	-5.9%	·	-14.0%	18.4µM*	-1.4%	16.4µM*
